Source: PubChem BioAssay (NCATS)
Records with an inconclusive call do not appear. Calls of active or inactive are those of the source. Unless noted, the call rests on the fitted dose curve; in most records, active means well fitted curve in the direction sought with a large enough effect; inconclusive means small, poorly fitted or top-dose-only effect, or another doubt; inactive means no such curve, though single readings can be large; an effect the other way counts as inactive or inconclusive.

Columns and labels:
[1] = AP1 Signaling Pathway (AID 357; active means well fitted curve in either direction with a large enough effect, not every such curve was filed as active;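 further: ME-180 reporter cells stimulated with EGF at its EC50 level; on the % scale 0 is the no-effect control and ±100 the full control effect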); conditions: ME-180 AP-1-bla reporter, EGF-induced, beta-lactamase ratio, 5 h; at 38 µM (top of the series)
In short: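 Beta-lactamase reporter under AP-1 response element, ME-180 background. Stimulus: EC50 EGF. Compound exposure 5 h, 37 °C. Detection: CCF4, 2.5 h RT, 460/530 nm. Values: AC50 from titration.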

[2] = biological target: Cytochrome P450 1A2 (Homo sapiens) (UniProt P05177); experiment: p450-cyp1a2 (AID 410; calls by dose curve;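 further: -100% = full effect of reference inhibitor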)
Sequence of Cytochrome P450 1A2 (Homo sapiens) (P05177 whole entry, looked up): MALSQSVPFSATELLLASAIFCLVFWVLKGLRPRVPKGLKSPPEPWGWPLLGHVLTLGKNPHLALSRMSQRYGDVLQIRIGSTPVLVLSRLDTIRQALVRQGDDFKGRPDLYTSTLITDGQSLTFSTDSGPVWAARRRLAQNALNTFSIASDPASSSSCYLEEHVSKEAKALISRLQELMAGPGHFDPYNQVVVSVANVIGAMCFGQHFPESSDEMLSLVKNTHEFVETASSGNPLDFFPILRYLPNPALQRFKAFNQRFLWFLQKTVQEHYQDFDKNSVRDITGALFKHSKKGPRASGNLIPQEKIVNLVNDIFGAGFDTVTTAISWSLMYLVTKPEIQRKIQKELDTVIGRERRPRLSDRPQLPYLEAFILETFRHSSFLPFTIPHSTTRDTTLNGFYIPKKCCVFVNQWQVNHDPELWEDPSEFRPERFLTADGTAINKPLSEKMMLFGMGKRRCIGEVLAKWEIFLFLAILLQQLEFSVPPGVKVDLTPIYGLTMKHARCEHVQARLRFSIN
In short: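 Luminescent readout of luciferin formed from Luciferin-ME by human CYP1A2; data normalized against complete inhibition by 57 uM furafylline. Enzyme 20nM, substrate 100uM at Km, 100mM KPO4 buffer, 60 min reaction at room temperature.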

[3] = NFAT Signaling Pathway (AID 444; active means well fitted curve in either direction with a large enough effect, not every such curve was filed as active;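 further: carbachol stimulus at about its EC50 of 1 µM final; on the % scale 0 is the no-effect control and ±100 the full control effect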); conditions: Jurkat NFAT-bla M1, carbachol, beta-lactamase ratio, 5 h; at 38 µM (top of the series)
In short: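 Read-out: CCF4 FRET ratio (460 nm/530 nm) after 1 h RT dye loading, used for %activity and AC50 from titration series. Cells: Jurkat NFAT-β-lactamase/M1 line, treated with compound plus 1 uM carbachol for 5 h, 37 °C.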

[4] = Stat Signaling Pathway (AID 446; active means well fitted curve in either direction with a large enough effect, not every such curve was filed as active;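 further: ME-180 cervical cancer cells given 40 pM IL-6 alongside compound; SIE-controlled beta-lactamase reporter measured as 460/530 nm FRET emission ratio; on the % scale 0 is the no-effect control and ±100 the full control effect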); conditions: ME-180 SIE beta-lactamase reporter, IL-6 stimulated, 5 h; at 38 µM (top of the series)
In short: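 Screening format detects activators and inhibitors alike: ME-180 SIE-bla cells stimulated at 40 pM IL-6 for 5 hrs with compound, then dual-emission beta-lactamase read at 405 nm excitation.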

[5] = biological target: Glucocorticoid receptor (Homo sapiens) (UniProt P04150); experiment: GR-GFP Redistribution (AID 450;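 active means compounds whose dose series gives a full or clear partial fitted curve of increased nuclear translocation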; further: potency means the concentration at half of the fitted maximal effect); conditions: U2OS GR-GFP nuclear translocation, laser cytometry, 2 h
Sequence of Glucocorticoid receptor (Homo sapiens) (P04150 whole entry, looked up): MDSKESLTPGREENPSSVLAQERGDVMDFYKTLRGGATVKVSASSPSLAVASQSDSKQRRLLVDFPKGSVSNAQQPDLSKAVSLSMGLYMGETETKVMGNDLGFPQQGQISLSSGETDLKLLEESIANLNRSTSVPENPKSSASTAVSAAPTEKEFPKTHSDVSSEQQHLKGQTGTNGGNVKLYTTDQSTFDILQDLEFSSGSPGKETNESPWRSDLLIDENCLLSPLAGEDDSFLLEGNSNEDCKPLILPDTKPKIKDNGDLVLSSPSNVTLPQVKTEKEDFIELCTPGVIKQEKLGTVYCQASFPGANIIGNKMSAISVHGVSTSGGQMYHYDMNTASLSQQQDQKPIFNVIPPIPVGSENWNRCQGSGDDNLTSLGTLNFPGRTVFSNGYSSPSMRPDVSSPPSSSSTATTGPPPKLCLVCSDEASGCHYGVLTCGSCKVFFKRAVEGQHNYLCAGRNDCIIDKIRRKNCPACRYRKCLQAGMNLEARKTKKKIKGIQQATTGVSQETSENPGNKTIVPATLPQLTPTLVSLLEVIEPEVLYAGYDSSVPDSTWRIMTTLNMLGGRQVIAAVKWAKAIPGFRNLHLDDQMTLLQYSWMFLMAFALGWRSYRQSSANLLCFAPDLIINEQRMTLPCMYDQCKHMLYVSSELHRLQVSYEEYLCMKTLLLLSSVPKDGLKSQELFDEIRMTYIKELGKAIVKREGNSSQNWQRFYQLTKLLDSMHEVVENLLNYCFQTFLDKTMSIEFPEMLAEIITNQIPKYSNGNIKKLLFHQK

[6] = biological target: Mitogen-activated protein kinase 10 (Mus musculus) (UniProt Q61831); experiment: JNK3 AlphaScreen Assay (AID 530; active means well fitted curve in either direction with a large enough effect, not every such curve was filed as active;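 further: kinase came from lysate of stimulated human HepG2 cells; signal reports phosphorylation of biotinylated GST-cJun 1-79 at Ser73 with 10 µM ATP; on the % scale 0 is the no-effect control and ±100 the full control effect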)
In short: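 Compound titrations were preincubated 15 minutes at room temperature with substrate, antibody and pre-activated JNK3-containing HepG2 lysate. Reactions were started with 10 uM ATP and stopped with EDTA-containing bead buffer for AlphaScreen detection.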

[7] = biological target: 3',5'-cyclic-AMP phosphodiesterase 4B (Homo sapiens) (UniProt Q07343); experiment: qHTS Assay for Inhibitors of PDE-IV (AID 607; active means well fitted activation curve with a large enough effect in the main read-out, with a control signal flat, not every such curve was filed as active; further: % of control where 0% means no effect)
Sequence of 3',5'-cyclic-AMP phosphodiesterase 4B (Homo sapiens) (Q07343 whole entry, looked up): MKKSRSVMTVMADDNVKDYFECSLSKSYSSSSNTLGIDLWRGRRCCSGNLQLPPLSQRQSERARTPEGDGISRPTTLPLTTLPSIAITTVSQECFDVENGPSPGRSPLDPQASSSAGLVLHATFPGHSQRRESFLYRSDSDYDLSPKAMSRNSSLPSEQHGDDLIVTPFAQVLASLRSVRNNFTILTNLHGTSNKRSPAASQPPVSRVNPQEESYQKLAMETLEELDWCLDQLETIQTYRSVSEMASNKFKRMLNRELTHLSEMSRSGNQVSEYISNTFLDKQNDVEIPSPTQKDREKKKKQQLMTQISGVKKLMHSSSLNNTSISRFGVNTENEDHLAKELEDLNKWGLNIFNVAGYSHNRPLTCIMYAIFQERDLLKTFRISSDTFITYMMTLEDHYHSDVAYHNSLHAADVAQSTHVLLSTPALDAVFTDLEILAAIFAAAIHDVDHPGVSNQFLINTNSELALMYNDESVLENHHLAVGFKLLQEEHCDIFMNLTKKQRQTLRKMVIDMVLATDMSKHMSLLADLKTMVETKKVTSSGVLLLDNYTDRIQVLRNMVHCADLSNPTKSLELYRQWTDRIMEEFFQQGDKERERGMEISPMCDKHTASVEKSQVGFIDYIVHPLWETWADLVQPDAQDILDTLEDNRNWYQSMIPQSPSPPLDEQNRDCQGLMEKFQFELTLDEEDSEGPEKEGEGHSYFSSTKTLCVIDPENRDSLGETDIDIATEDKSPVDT
In short: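 The readout is membrane depolarisation from a cAMP-sensing CNG channel, detected with a potential dye at ex 535/em 590. Cells were HEK293-derived (endogenous PDE-IV) at 1000 cells/well, titrated up to 22.9 uM final.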

[8] = biological target: Guanine nucleotide-binding protein G(i) subunit alpha-1 (Homo sapiens) (UniProt P63096); experiment: qHTS Assay for Inhibitors of RGS12 GoLoco Motif Activity (Green Fluorophore) (AID 879);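 further: 0% = labeled peptide with Gαi1 and full inhibition = labeled peptide alone without protein; negative values mean loss of peptide binding seen as reduced polarization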
Sequence of Guanine nucleotide-binding protein G(i) subunit alpha-1 (Homo sapiens) (P63096 whole entry, looked up): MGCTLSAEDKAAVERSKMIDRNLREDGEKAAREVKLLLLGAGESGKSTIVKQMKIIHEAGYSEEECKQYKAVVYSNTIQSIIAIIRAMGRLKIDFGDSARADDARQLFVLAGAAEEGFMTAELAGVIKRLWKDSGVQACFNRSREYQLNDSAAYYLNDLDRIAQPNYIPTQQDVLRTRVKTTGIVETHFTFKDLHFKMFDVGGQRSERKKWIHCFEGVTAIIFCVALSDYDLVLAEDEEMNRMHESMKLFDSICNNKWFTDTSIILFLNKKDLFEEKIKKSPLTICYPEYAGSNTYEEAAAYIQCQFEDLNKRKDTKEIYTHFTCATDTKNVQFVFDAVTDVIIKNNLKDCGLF
In short: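 Fluorescence polarization assay: 50 nM Gαi1 with 10 nM FITC-labeled RGS12 GoLoco peptide in 10 mM Tris pH 7.5, 150 mM NaCl, 0.1 mM GDP, 0.05% NP40, 10 min at room temperature with compound.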

[9] = biological target: Cytochrome P450 3A4 (Homo sapiens) (UniProt P08684); experiment: qHTS Assay for Activators of Cytochrome P450 3A4 (AID 885); further: nearly all actives have a fitted effect of over 65% in size
Sequence of Cytochrome P450 3A4 (Homo sapiens) (P08684 whole entry, looked up): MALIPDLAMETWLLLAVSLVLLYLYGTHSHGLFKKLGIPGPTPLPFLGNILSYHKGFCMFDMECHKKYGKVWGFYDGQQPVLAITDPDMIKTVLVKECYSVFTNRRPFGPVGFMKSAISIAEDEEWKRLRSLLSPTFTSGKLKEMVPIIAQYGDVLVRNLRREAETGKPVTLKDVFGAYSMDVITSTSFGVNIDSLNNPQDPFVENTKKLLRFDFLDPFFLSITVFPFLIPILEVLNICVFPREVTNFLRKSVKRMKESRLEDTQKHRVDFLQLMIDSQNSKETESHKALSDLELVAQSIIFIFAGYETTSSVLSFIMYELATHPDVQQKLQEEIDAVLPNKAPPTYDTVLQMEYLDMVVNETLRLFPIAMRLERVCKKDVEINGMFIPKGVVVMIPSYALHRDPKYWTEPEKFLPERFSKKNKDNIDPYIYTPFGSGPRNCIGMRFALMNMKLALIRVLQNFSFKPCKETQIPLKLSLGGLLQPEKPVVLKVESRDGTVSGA
In short: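 Steps: enzyme/substrate mix dispensed; compound added, 10 min RT; NADPH regeneration solution added, 60 min RT; luciferin detection buffer stops reaction; 20 min later luminescence measured.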

[10] = biological target: Muscarinic acetylcholine receptor M1 (Rattus norvegicus) (UniProt P08482); experiment: qHTS Assay for Antagonists of Acetylcholine Muscarinic M1 Receptor: Kinetic Measurement of Intracellular Calcium Response (AID 943);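 further: Fluo-4 calcium signal as peak divided by basal fluorescence over 4 min; nearly all actives have a fitted effect of over 75% in size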
Sequence of Muscarinic acetylcholine receptor M1 (Rattus norvegicus) (P08482 whole entry, looked up): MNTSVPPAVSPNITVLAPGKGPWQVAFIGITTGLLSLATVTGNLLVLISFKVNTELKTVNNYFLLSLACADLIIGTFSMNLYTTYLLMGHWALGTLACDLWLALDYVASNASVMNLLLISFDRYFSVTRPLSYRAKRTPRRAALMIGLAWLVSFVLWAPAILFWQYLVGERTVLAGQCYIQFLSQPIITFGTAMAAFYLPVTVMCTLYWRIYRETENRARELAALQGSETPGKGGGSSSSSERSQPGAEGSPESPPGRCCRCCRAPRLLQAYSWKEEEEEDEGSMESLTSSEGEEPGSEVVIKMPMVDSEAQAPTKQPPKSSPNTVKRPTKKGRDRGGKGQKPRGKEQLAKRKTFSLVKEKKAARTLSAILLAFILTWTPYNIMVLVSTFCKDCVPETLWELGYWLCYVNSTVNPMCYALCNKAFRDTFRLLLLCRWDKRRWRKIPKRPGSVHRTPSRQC
In short: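 Rat M1-CHO cells, 2000/well, overnight → Fluo-4 no-wash dye with probenecid, 1 h 37C → compound 10 min, room temp → basal read 6 s → carbachol EC80 (100 nM) → 4 min kinetic read; peak/basal.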

[11] = biological target: Muscarinic acetylcholine receptor M1 (Rattus norvegicus) (UniProt P08482); experiment: qHTS Assay for Antagonists of Acetylcholine Muscarinic M1 Receptor: Measurement of IP-One Response (AID 944); further: nearly all actives have a fitted effect of over 75% in size
In short: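 M1-CHO (rat), 2000 cells/well, overnight recovery; cpd 10 min; carbachol EC80 (200 nM), 30 min, HEPES buffer + 50 mM LiCl pH 7.4; IP-One HTRF, Ex 337, Em 620/665 nm.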

[12] = biological target: Pyruvate kinase (Leishmania mexicana) (UniProt Q27686); experiment: qHTS Validation Assay for Inhibitors of Leishmania Mexicana Pyruvate Kinase (AID 945);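 further: 0% = DMSO only neutral control wells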
Sequence of Pyruvate kinase (Leishmania mexicana) (Q27686 2-499 E452W): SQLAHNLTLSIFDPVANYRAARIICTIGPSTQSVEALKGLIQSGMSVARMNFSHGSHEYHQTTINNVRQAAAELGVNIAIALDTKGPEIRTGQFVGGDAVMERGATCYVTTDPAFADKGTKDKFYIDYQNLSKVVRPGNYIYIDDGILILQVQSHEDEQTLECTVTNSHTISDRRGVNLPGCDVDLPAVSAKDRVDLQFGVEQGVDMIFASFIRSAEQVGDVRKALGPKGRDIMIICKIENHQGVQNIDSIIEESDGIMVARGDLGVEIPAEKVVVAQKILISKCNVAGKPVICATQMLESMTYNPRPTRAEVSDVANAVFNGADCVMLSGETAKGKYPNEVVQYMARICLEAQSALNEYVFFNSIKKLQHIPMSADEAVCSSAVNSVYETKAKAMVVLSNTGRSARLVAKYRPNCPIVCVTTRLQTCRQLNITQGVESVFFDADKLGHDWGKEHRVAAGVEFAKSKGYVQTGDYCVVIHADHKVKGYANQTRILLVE
In short: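 LmPYK E451W 0.2 nM; 0.5 mM PEP, 0.1 mM ADP, 7 mM MgCl2, 50 mM KCl, imidazole pH 7.2, 0.01% Tween 20, 0.05% BSA; 1 h RT; PKLight luminescence; DMSO-normalized.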

[13] = biological target: Pyruvate kinase PKM (Homo sapiens) (UniProt P14618); experiment: qHTS Assay for Activators of Human Muscle Pyruvate Kinase (AID 954; active means well fitted curve in the direction sought with a large enough effect, not every such curve was filed as active;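 further: 0% = uninhibited enzyme and -100% = no enzyme or full thiadiazolimine inhibition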)
Sequence of Pyruvate kinase PKM (Homo sapiens) (P14618 whole entry, looked up): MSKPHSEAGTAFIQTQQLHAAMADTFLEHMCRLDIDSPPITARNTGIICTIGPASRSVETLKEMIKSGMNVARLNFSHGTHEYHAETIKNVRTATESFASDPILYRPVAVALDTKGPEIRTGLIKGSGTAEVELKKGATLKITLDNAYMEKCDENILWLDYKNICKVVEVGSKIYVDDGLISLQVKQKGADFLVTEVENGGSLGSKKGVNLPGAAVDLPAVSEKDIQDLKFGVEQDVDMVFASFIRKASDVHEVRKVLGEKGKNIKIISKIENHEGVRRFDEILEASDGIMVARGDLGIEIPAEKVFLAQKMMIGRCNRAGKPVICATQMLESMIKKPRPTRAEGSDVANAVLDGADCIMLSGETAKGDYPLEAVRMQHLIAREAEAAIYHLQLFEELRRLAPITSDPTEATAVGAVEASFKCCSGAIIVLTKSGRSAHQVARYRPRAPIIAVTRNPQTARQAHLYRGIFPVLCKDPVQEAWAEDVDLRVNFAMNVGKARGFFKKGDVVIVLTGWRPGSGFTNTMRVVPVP
In short: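 Reaction: 0.1 nM purified PKM2 with 0.5 mM phosphoenolpyruvate and 0.1 mM ADP, room temperature, 1 h. Readout: luciferase-based ATP luminescence after stop reagent. Activators judged against a 0.3 nM enzyme column.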

[14] = biological target: Alpha-galactosidase A (Homo sapiens) (UniProt P06280); experiment: Counterscreen for Glucocerebrosidase Inhibitors: qHTS Assay for Human alpha-Galactosidase at pH 4.5 (AID 992); further: 0% is about no effect
Sequence of Alpha-galactosidase A (Homo sapiens) (P06280 whole entry, looked up): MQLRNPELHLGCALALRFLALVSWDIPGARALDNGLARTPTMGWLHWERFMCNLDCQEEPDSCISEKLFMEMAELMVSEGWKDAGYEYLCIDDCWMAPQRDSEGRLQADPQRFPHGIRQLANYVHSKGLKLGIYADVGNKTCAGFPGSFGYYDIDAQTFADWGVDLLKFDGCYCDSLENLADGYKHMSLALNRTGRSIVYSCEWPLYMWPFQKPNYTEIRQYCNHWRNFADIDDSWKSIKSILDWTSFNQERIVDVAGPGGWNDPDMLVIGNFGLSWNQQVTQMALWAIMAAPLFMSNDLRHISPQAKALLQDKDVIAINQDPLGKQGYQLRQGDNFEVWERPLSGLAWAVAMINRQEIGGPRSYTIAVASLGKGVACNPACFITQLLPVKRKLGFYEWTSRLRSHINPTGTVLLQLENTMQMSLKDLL
In short: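 Concentration-response curves (0.7 nM to 77 uM final) were modeled with the Hill equation to give AC50. Reactions: 2 nM enzyme, 80 uM fluorogenic alpha-galactoside, pH 4.5 citric acid buffer, 20 min, room temperature.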

[15] = biological target: alpha-glucosidase (Oryza sativa, rice) (UniProt Q653V4); experiment: Counterscreen for Glucocerebrosidase Inhibitors: qHTS Assay for Rice alpha-Glucosidase at pH 5.0 (AID 997);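 further: 0% = full activity with enzyme and -100% = basal without enzyme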
In short: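 Rice alpha-glucosidase (4 nM final) with 400 uM 4-methylumbelliferyl-alpha-D-glucopyranoside in citrate buffer pH 5.0, 20 min at room temperature, stopped at pH 10; fluorescence 365/440 nm, compounds 0.7 nM–77 uM, AC50 from Hill fits.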

[16] = Validation of Assay for Modulators of Lamin A Splicing (AID 1459; active means well fitted curve in the direction sought with a large enough effect in the signal ratio; the % refers to the signal ratio;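 further: cells exposed to compound for two days before reading; 0% is about no effect; ratio rise marks activators and ratio drop marks inhibitors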)
In short: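 Splicing correction read as GFP (500-530 nm) over DsRed2 (575-640 nm) object intensity after 48 h compound exposure of reporter HeLa S3 clones (600 cells/well, 2% FBS medium); ancitabine and cycloheximide titrations, 0.5% DMSO as vehicle.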

[17] = biological target: DNA repair nuclease/redox regulator APEX1 (Homo sapiens) (UniProt P27695); experiment: qHTS Validation Assay for Inhibitors of the Human Apurinic/apyrimidinic Endonuclease 1 (APE1) (AID 1705)
In short: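 Activity read as rising fluorescence (598 nm emission, 525 nm excitation) from incision of a TAMRA/BHQ-2 duplex carrying a THF abasic site (50 nM). Compound and enzyme sat 15 min at RT before substrate start; signal change between first and third 60-s reads.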

[18] = Counterscreen for APE1 Inhibitors: Fluorescent Dye Displacement Validation Assay (AID 1707);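 further: plate controls were ThO with dsDNA and no compound for no effect and ThO without dsDNA for full effect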
In short: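 Assay buffer: Tris-HCl pH7.5 with 50mM NaCl, 2 mM MgCl2, 0.01% Tween-20. Dye 250 nM, duplex 50 nM final. Readout: decrease in ThO endpoint fluorescence, 480 nm excitation, 540 nm emission.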

[19] = biological target: Endonuclease 4 (Escherichia coli (strain K12)) (UniProt P0A6C1); experiment: Counterscreen for APE1 Inhibitors: qHTS Validation Assay for Inhibitors of Endonuclease IV (AID 1708); further: on the % scale 0 is the no-effect control and ±100 the full control effect
In short: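 qHTS concentration-response format; LOPAC1280 tested under APE1-screen conditions. 2 nM enzyme, 15 min compound preincubation at RT, then 50 nM TAMRA/BHQ-2 abasic substrate; kinetic fluorescence read, three reads at 60 s intervals.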

[20] = qHTS for differential inhibitors of proliferation of Plasmodium falciparum line 7G8 (AID 1815);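 further: potency means the concentration at half of the fitted maximal effect; parasite growth measured after three days of incubation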

COC(=O)c1c(-c2cc(OC)c(OC)c(OC)c2)c2ccnc(OCc3ncccn3)c2c(=O)n1Cc1ccnc(C)c1
active: Potency [20] 3.98 µM
inactive: activity change, negative = inhibition [1] -4.4% | Potency [2] | activity change, negative = inhibition [3] 4.39% | activity, negative = inhibition [4] -8.52% | Potency [5] > 46 µM | Potency [6] | Potency [7] | outcome [8] | Potency [9] | Potency [10] | Potency [11] | Potency [12] | outcome [13] | outcome [14] | outcome [15] | outcome [16] | Potency [17] | Potency [18] | Potency [19]
